Assay results as given in PubChem BioAssay AID602281 (The Scripps Research Institute Molecular Screening Center, 2012).
About 2,900 (0.81%) of roughly 360,000 compounds were called active.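 How the source made its calls: active means inhibition above the mean inhibition across every tested compound plus 3 SD (cut at about 22% in these data); inactive means the rest.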 Shown is part of a subset that was picked to be rich in actives.

target: Perilipin-5 (Homo sapiens) + 1-acylglycerol-3-phosphate O-acyltransferase ABHD5 (Homo sapiens) (UniProt Q00G26+Q8WTS1); experiment: blockers of ABHD5 binding to perilipin-5 – cell lysate, split luciferase complementation, luminescence, primary screen (AID 602281);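 further: 0% = DMSO only wells and the 100% control is not disclosed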; details: Split G. princeps luciferase complementation, 4 h, at 4 µM, active compounds read high
Sequence (Q00G26 whole entry, looked up): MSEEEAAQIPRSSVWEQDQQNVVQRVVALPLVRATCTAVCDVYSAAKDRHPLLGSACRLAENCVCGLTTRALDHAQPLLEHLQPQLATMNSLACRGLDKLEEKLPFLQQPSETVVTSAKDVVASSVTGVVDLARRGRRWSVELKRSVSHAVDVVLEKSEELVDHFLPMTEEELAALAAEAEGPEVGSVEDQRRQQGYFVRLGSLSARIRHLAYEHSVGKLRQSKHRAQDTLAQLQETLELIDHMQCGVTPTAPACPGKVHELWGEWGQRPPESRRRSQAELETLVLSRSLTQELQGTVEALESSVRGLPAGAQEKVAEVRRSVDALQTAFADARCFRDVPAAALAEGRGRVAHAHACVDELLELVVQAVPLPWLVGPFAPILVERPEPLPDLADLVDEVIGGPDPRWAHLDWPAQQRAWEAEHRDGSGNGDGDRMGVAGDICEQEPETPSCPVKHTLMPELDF
Sequence (Q8WTS1 whole entry, looked up): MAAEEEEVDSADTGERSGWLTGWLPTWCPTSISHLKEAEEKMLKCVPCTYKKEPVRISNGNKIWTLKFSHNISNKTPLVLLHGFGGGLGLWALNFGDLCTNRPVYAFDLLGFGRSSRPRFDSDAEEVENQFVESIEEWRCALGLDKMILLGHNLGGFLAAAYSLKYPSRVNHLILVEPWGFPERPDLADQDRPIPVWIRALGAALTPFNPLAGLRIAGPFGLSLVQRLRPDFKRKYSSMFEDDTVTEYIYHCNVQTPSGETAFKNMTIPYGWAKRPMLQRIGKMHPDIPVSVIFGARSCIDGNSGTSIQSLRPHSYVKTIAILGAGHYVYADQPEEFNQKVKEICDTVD

Row | Structure (SMILES) | inhibition
1 | NC(=O)c1ccccc1N=Cc1ccc2ccccc2c1 | 2.42% (inactive)
2 | Cc1nnnn1/C(=C\c1ccccc1)C(=O)OCC(=O)N1CC2(C)CC1CC(C)(C)C2 (configuration not stated) | 38.6% (active)
3 | COc1cccc(NCCC(=O)c2cccc([N+](=O)[O-])c2)c1 | -2.37% (inactive)
4 | Cc1cccc(C(=O)Nc2ccc(Oc3cnccn3)cc2)c1 | 3.4% (inactive)
5 | COC(C[C@@H](O)[C@H](C)[C@H](O)COCc1ccccc1)OC | -4.38% (inactive)
6 | CC1=CC(C)(C)Nc2ccc(OC(=O)CN3C(=O)C4CCCCC4C3=O)cc21 (configuration not stated) | 75% (active)
7 | CCC1CCCCN1C(=S)Nc1ccc(S(=O)(=O)Nc2ncccn2)cc1 (configuration not stated) | -5.25% (inactive)
8 | Cc1ccc(SC(CC(=O)c2ccc(C(C)(C)C)cc2)C(=O)O)cc1 (configuration not stated) | 84.9% (active)
9 | CC(C)(C)C1C/C(=C/c2ccco2)C(=O)/C(=C/c2ccco2)C1 (configuration not stated) | 52.8% (active)
10 | CCN(CC)CCNS(=O)(=O)c1ccc(/C=C/C(=O)O)cc1 | 4.35% (inactive)
11 | COC(=O)[C@@H]1CCCN1C(=O)c1cc(COc2cccc3cccnc23)on1 | -0.57% (inactive)
12 | CC(Sc1nncs1)C(=O)NCc1ccc2c(c1)OCO2 (configuration not stated) | -10.2% (inactive)
13 | O=C(/C=C/c1ccc(Cl)cc1Cl)c1cccnc1 | 74.7% (active)
14 | O=C(CCCOc1ccccc1)NCc1ccco1 | -2.47% (inactive)
15 | O=C(Nc1cccc(Cl)c1Cl)c1ccccc1NC(=O)C1CC=CCC1C(=O)O (configuration not stated) | -5.77% (inactive)
16 | CC1=CC(C)(C)Nc2ccc(OC(=O)C(Cc3ccccc3)N3C(=O)C4CCCCC4C3=O)cc21 (configuration not stated) | 47% (active)
17 | COc1ccc(-c2cc(C(F)(F)F)nc(S(C)(=O)=O)n2)cc1OC | 26.6% (active)
18 | O=C(CN(c1cc(C(F)(F)F)ccc1Cl)S(=O)(=O)c1ccccc1)NCc1cccnc1 | 3.26% (inactive)
19 | CCCc1nc2ccccc2n1C(C)C(=O)NC(C)(C)C (configuration not stated) | 5.62% (inactive)

Row | Structure (SMILES) | inhibition
20 | CN(C)C(=O)c1ccc(NC(=O)c2ccccc2-c2ccccc2)cc1 | 2.67% (inactive)
21 | Cc1ccccc1C(CC(=O)c1cccs1)C(C#N)C#N (configuration not stated) | 22.1% (active)
22 | COc1ccc(CN2CCC(C)(Oc3cccc(F)c3)C2)c2ccccc12 (configuration not stated) | 1.04% (inactive)
23 | c1ccc(-n2cccc2)c(N2CCCCC2)c1 | -0.7% (inactive)
24 | Cc1ccc(-c2c3c(=O)n(C)c(=O)n(C)c3cn2-n2cnnc2)cc1 | 22.5% (active)
25 | Cc1ccc2[nH]c(=O)c(CC=C(Cl)Cl)c(C)c2c1 | 1.26% (inactive)
26 | C/C(=N/N1CCN(Cc2cccc3ccccc23)CC1)c1cccnc1 | -14.4% (inactive)
27 | COc1ccc(C(=O)/C=C/c2ccc(-c3ccccc3)cc2)cc1CSCC(=O)O | 14.9% (inactive)
28 | Cc1ccc(N(C(=O)c2ccc(CN3CCOCC3)o2)C(C(=O)NCCC(C)C)c2cccs2)c(C)c1 (configuration not stated) | 5.44% (inactive)
29 | COc1ccc(NC(=O)C2=C(C)NC(=O)NC2c2ccccc2[N+](=O)[O-])cc1 (configuration not stated) | -1.09% (inactive)
30 | COC(=O)C[C@H]1C[C@@H]2c3cc(NC(=O)Nc4ccccc4)ccc3O[C@@H]2[C@@H](CO)O1 | 3.8% (inactive)
31 | Cc1ccc2c(c1)N(CC(=O)N1CCC(C)CC1)C(=O)c1cccnc1O2 | -5.07% (inactive)
32 | Cc1[nH]c2ccccc2c1C(=O)c1cc([C@H](NC(=O)OC(C)(C)C)C(C)C)sc1N | -16.6% (inactive)
33 | NS(=O)(=O)c1ccc(CNC(=O)c2cc(S(=O)(=O)N3CCOCC3)ccc2N2CCCC2)cc1 | 4.8% (inactive)
34 | CN(C)CCCNC(=O)/C=C/c1ccc(OCc2c(F)cccc2Cl)cc1 | 28.6% (active)
35 | CC(C)CCOc1ccc(C(=O)C[N+]2(C)CCOCC2)cc1 | 1.19% (inactive)
36 | COc1ccc(C2OC(CCc3ccccc3)Cc3[nH]c(=S)[nH]c(=O)c32)cc1 (configuration not stated) | -6.49% (inactive)
37 | COc1ccc(C(=O)C2CCCN(C(=O)c3cc4nc(C)cc(C)n4n3)C2)cc1F (configuration not stated) | 0.49% (inactive)
38 | O=C(NNC(=O)c1ccc(Cl)cc1Cl)c1cccs1 | 3.54% (inactive)

Row | Structure (SMILES) | inhibition
39 | O=C(CCCN1C(=O)C(c2ccccc2)Oc2cccnc21)Nc1ccccc1Br (configuration not stated) | 6.82% (inactive)
40 | COC(=O)C[C@H]1C[C@@H]2c3cc(N(C)C)ccc3O[C@@H]2[C@H](CO)O1 | 0.67% (inactive)
41 | CCCCN(CCCC)CCNC(=O)CN1C(=O)COc2ccc(S(=O)(=O)N3CCOCC3)cc21 | -1.64% (inactive)
42 | CCOc1cc(C(=O)Nc2c(C)ccc3nsnc23)cc(OCC)c1OCC | -10.9% (inactive)
43 | O=C(NNC(=O)c1ccc(Cl)nc1)c1ccc(Br)cc1 | -5.62% (inactive)
44 | C[C@H](NC(=O)c1[nH]cnc1C(=O)Nc1nccs1)c1ccccc1 | 1.59% (inactive)
45 | O=C1Cc2cc(S(=O)(=O)Nc3cccc(F)c3)ccc2N1 | -4.67% (inactive)
46 | CCN(CC)S(=O)(=O)c1cccc(-c2n[nH]c(=S)n2/N=C/c2ccc(C(=O)OC)cc2)c1 | -11.2% (inactive)
47 | COc1ccc(CCNC(=O)CN(c2ccccc2)S(C)(=O)=O)cc1OC | 6.8% (inactive)
48 | CCc1ccc(-c2cc(C)no2)cc1S(=O)(=O)NCCc1ccc(S(N)(=O)=O)cc1 | -2.59% (inactive)
49 | Cc1ccc(SC(C)C(=O)NCc2ccc(F)cc2)cc1 (configuration not stated) | -1.06% (inactive)
50 | O=c1oc2c(CN3CCCCC3)c(O)ccc2c2c1CCCCC2 | -1.69% (inactive)
51 | C/C(=C\c1ccccc1)C1NC(=O)c2c(sc3c2CCCC3)N1 (configuration not stated) | -8.89% (inactive)
52 | O=C(Cn1nnc(N2CCCCC2)n1)c1ccc(Cl)c(Cl)c1 | -2.6% (inactive)
53 | CC1CCN(C(=O)CCc2nnc3ccc(NCc4ccco4)nn23)CC1 | 7.83% (inactive)
54 | Cc1ccc(-n2nc(-c3ccco3)cc2C(=O)NCc2cccnc2)cc1 | 36.3% (active)
55 | CCN(C(=O)COC(=O)c1cc(NS(=O)(=O)c2ccc(Cl)c([N+](=O)[O-])c2)ccc1O)C1CCCCC1 | -3.6% (inactive)
56 | NC(=O)COc1ccc(C23CC4CC(CC(C4)C2)C3)cc1 | -7.75% (inactive)
57 | O=C(NCCN1CCN(C(=O)c2cccc([N+](=O)[O-])c2)CC1)C(=O)NCc1ccc(Cl)cc1 | 12.1% (inactive)
